Residue numbers refer to the chain shown, from its start. Whole data set: some 16,000 sequences, median “ka relative to ugcaugu” near 0.0091, cut for the highest 2% near 0.032. The sample as a whole holds a higher share of the highest values than the screen did.

The labels stand for the following.
T1: RBFOX1 RRM (Homo sapiens, UniProt Q9NWB1 109-208)
T1 sequence: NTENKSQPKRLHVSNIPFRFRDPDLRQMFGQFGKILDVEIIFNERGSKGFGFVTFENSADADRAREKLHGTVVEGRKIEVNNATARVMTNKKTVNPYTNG

B1: UCAGACC (DNA:RNA)
RNA: GGGAGACCGGAAUUCAGAUUGUCCUCAGACCUUAAAUCCCGUCGUAGCCACCA
DNA 1: CAATCTGAATTCCGGTCTCCC
DNA 2: TGGTGGCTACGACGGGATT
B2: UGAGCUA (DNA:RNA)
RNA: B1 RNA with C26G, A29C, C30U, C31A
DNA 1: CAATCTGAATTCCGGTCTCCC
DNA 2: TGGTGGCTACGACGGGATT
B3: UAGAGGG (DNA:RNA)
RNA: B1 RNA with C26A, A27G, G28A, A29G, C30G, C31G
DNA 1: CAATCTGAATTCCGGTCTCCC
DNA 2: TGGTGGCTACGACGGGATT
B4: AACACAA (DNA:RNA)
RNA: GGGAGACCGGAAUUCAGAUUGUCCAACACAAUUAAAUCCCGUCGUAGCCACCA
DNA 1: CAATCTGAATTCCGGTCTCCC
DNA 2: TGGTGGCTACGACGGGATT
B5: GAGAUCC (DNA:RNA)
RNA: B4 RNA with A25G, C27G, C29U, A30C, A31C
DNA 1: CAATCTGAATTCCGGTCTCCC
DNA 2: TGGTGGCTACGACGGGATT
B6: UCUGUUC (DNA:RNA)
RNA: B1 RNA with A27U, A29U, C30U
DNA 1: CAATCTGAATTCCGGTCTCCC
DNA 2: TGGTGGCTACGACGGGATT
B7: GAGGGGG (DNA:RNA)
RNA: B4 RNA with A25G, C27G, A28G, C29G, A30G, A31G
DNA 1: CAATCTGAATTCCGGTCTCCC
DNA 2: TGGTGGCTACGACGGGATT
B8: UGGCUUC (DNA:RNA)
RNA: B1 RNA with C26G, A27G, G28C, A29U, C30U
DNA 1: CAATCTGAATTCCGGTCTCCC
DNA 2: TGGTGGCTACGACGGGATT
B9: UGGCGUC (DNA:RNA)
RNA: B1 RNA with C26G, A27G, G28C, A29G, C30U
DNA 1: CAATCTGAATTCCGGTCTCCC
DNA 2: TGGTGGCTACGACGGGATT
B10: UGGCGUG (DNA:RNA)
RNA: B1 RNA with C26G, A27G, G28C, A29G, C30U, C31G
DNA 1: CAATCTGAATTCCGGTCTCCC
DNA 2: TGGTGGCTACGACGGGATT
B11: UGGCUGG (DNA:RNA)
RNA: B1 RNA with C26G, A27G, G28C, A29U, C30G, C31G
DNA 1: CAATCTGAATTCCGGTCTCCC
DNA 2: TGGTGGCTACGACGGGATT
B12: GCUGGUU (DNA:RNA)
RNA: B1 RNA with U25G, A27U, A29G, C30U, C31U
DNA 1: CAATCTGAATTCCGGTCTCCC
DNA 2: TGGTGGCTACGACGGGATT
B13: CGGCUGG (DNA:RNA)
RNA: GGGAGACCGGAAUUCAGAUUGUCCCGGCUGGUUAAAUCCCGUCGUAGCCACCA
DNA 1: CAATCTGAATTCCGGTCTCCC
DNA 2: TGGTGGCTACGACGGGATT
B14: GGCUGGU (DNA:RNA)
RNA: B13 RNA with C25G, G27C, C28U, U29G, G31U
DNA 1: CAATCTGAATTCCGGTCTCCC
DNA 2: TGGTGGCTACGACGGGATT
B15: UCCUGGC (DNA:RNA)
RNA: B1 RNA with A27C, G28U, A29G, C30G
DNA 1: CAATCTGAATTCCGGTCTCCC
DNA 2: TGGTGGCTACGACGGGATT
B16: UUGCUGG (DNA:RNA)
RNA: B13 RNA with C25U, G26U
DNA 1: CAATCTGAATTCCGGTCTCCC
DNA 2: TGGTGGCTACGACGGGATT
B17: UGGCUUG (DNA:RNA)
RNA: B13 RNA with C25U, G30U
DNA 1: CAATCTGAATTCCGGTCTCCC
DNA 2: TGGTGGCTACGACGGGATT
B18: GUGCUGG (DNA:RNA)
RNA: B13 RNA with C25G, G26U
DNA 1: CAATCTGAATTCCGGTCTCCC
DNA 2: TGGTGGCTACGACGGGATT
B19: UGGCGUA (DNA:RNA)
RNA: B13 RNA with C25U, U29G, G30U, G31A
DNA 1: CAATCTGAATTCCGGTCTCCC
DNA 2: TGGTGGCTACGACGGGATT
B20: GCUAGGA (DNA:RNA)
RNA: B4 RNA with A25G, A26C, C27U, C29G, A30G
DNA 1: CAATCTGAATTCCGGTCTCCC
DNA 2: TGGTGGCTACGACGGGATT
B21: UCAGCGA (DNA:RNA)
RNA: B1 RNA with A29C, C30G, C31A
DNA 1: CAATCTGAATTCCGGTCTCCC
DNA 2: TGGTGGCTACGACGGGATT
B22: ACCACAA (DNA:RNA)
RNA: B4 RNA with A26C
DNA 1: CAATCTGAATTCCGGTCTCCC
DNA 2: TGGTGGCTACGACGGGATT
B23: GUCGAGG (DNA:RNA)
RNA: B13 RNA with C25G, G26U, G27C, C28G, U29A
DNA 1: CAATCTGAATTCCGGTCTCCC
DNA 2: TGGTGGCTACGACGGGATT
B24: GACCCGU (DNA:RNA)
RNA: B4 RNA with A25G, A28C, A30G, A31U
DNA 1: CAATCTGAATTCCGGTCTCCC
DNA 2: TGGTGGCTACGACGGGATT
B25: AGAUGGC (DNA:RNA)
RNA: B13 RNA with C25A, G27A, C28U, U29G, G31C
DNA 1: CAATCTGAATTCCGGTCTCCC
DNA 2: TGGTGGCTACGACGGGATT
B26: CGCUGGA (DNA:RNA)
RNA: B13 RNA with G27C, C28U, U29G, G31A
DNA 1: CAATCTGAATTCCGGTCTCCC
DNA 2: TGGTGGCTACGACGGGATT
B27: GCUAUGG (DNA:RNA)
RNA: B13 RNA with C25G, G26C, G27U, C28A
DNA 1: CAATCTGAATTCCGGTCTCCC
DNA 2: TGGTGGCTACGACGGGATT
B28: CACCGAC (DNA:RNA)
RNA: B4 RNA with A25C, A28C, C29G, A31C
DNA 1: CAATCTGAATTCCGGTCTCCC
DNA 2: TGGTGGCTACGACGGGATT
B29: GGAAGCG (DNA:RNA)
RNA: B13 RNA with C25G, G27A, C28A, U29G, G30C
DNA 1: CAATCTGAATTCCGGTCTCCC
DNA 2: TGGTGGCTACGACGGGATT
B30: CUCUACU (DNA:RNA)
RNA: B1 RNA with U25C, C26U, A27C, G28U, C31U
DNA 1: CAATCTGAATTCCGGTCTCCC
DNA 2: TGGTGGCTACGACGGGATT
B31: GUCAUUG (DNA:RNA)
RNA: B4 RNA with A25G, A26U, C29U, A30U, A31G
DNA 1: CAATCTGAATTCCGGTCTCCC
DNA 2: TGGTGGCTACGACGGGATT

This assay concerns the target T1, RBFOX1 RRM. Description: EMSA; HiTS-Eq, 1 nM pool, 10 min; buffer printed only for the single-RNA assays: 10 mM Tris pH 7.5, 150 mM NaCl, 3.4 mM EDTA, 0.001% NP-40, 30 C. The following applies: tags: His6 N-terminal (pET28a); label: 5' 32P. The essentials:
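A pool of RNA with 7 randomized nucleotides, 5′-radiolabelled and with DNA-annealed flanks, was equilibrated at 1 nM for 10 min in 50 µL with purified RbFox RRM, wild type or mutant, across increasing protein concentrations. Free RNA was separated by 8% native PAGE, excised, reverse-transcribed, barcoded by PCR and sequenced. Relative association constants were obtained from read-count changes of each RNA species versus the control reaction and normalised to the cognate motif.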
As for B1, the binding signal is 0.00454 KA relative to UGCAUGU.

Take B2: the binding signal is 0.015 KA relative to UGCAUGU.

Consider B3, for which the binding signal was 0.00669 KA relative to UGCAUGU.

For B4, the binding signal was 0.00155 KA relative to UGCAUGU.

For B5, the binding signal is 0.0136 KA relative to UGCAUGU.

Regarding B6, the binding signal is 0.0184 KA relative to UGCAUGU.

With B7, the binding signal is 0.0168 KA relative to UGCAUGU.

As for B8, the binding signal is 0.0201 KA relative to UGCAUGU.

With B9, the binding signal is 0.0251 KA relative to UGCAUGU.

For B10, the binding signal was 0.0332 KA relative to UGCAUGU.

For B11, the binding signal is 0.0415 KA relative to UGCAUGU.

In the case of B12, the binding signal is 0.0289 KA relative to UGCAUGU.

Turning to B13, the binding signal is 0.0236 KA relative to UGCAUGU.

For B14, the binding signal was 0.0324 KA relative to UGCAUGU.

Turning to B15, the binding signal is 0.0109 KA relative to UGCAUGU.

B16: the binding signal is 0.0302 KA relative to UGCAUGU.

Turning to B17, the binding signal is 0.0526 KA relative to UGCAUGU.

With B18, the binding signal is 0.0295 KA relative to UGCAUGU.

Consider B19, for which the binding signal was 0.0143 KA relative to UGCAUGU.

On to B20, for which the binding signal was 0.00693 KA relative to UGCAUGU.

Regarding B21, the binding signal is 0.00561 KA relative to UGCAUGU.

For B22, the binding signal is 0.00102 KA relative to UGCAUGU.

With B23, the binding signal was 0.0114 KA relative to UGCAUGU.

Consider B24, for which the binding signal is 0.00715 KA relative to UGCAUGU.

B25: the binding signal is 0.0111 KA relative to UGCAUGU.

Turning to B26, the binding signal is 0.00997 KA relative to UGCAUGU.

For B27, the binding signal is 0.0134 KA relative to UGCAUGU.

Turning to B28, the binding signal was 0.00223 KA relative to UGCAUGU.

On to B29, for which the binding signal is 0.0177 KA relative to UGCAUGU.

Turning to B30, the binding signal was 0.00629 KA relative to UGCAUGU.

With B31, the binding signal was 0.0126 KA relative to UGCAUGU.
